In PubChem BioAssay (NCI):
Several values for one entry are separate records, joined by “and”; a condition that tells them apart may be missing. Identical values can stand only once. The panel holds about 79,000 compounds, 15% with a hit somewhere; the sample as a whole holds those more often. More than one record can exist for a structure, and the calls need not agree. Activity calls are given as the source filed them. No stated cut-off is given here; in the data, active means growth inhibition above about 70%; inactive means the rest.

Columns and labels:
[1] = NCI Yeast Anticancer Drug Screen. Data for the rad50 strain (AID 155);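 further: 0% = growth of vehicle-only cultures of the same strain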; details: S. cerevisiae rad50 strain growth inhibition, stronger effect = higher value
Procedure, shortened: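 Compounds were tested on a yeast strain with an engineered DNA damage repair alteration; the reported value is growth inhibition normalised to vehicle treatment.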

[2] = NCI Yeast Anticancer Drug Screen. Data for the mec2-1 strain (AID 157); details: S. cerevisiae mec2-1 strain, stronger effect = higher value
Procedure, shortened: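 Each compound was tested on mec2-1 yeast, a strain altered in DNA damage repair or cell cycle control. Growth inhibition is reported relative to vehicle.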

[3] = NCI Yeast Anticancer Drug Screen. Data for the sgs1 mgt1 strain (AID 161);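 further: 0% = growth of cultures given vehicle only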; details: S. cerevisiae sgs1 mgt1 strain, stronger effect = higher value
Procedure, shortened: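 Genetically altered yeast, compound exposure, growth inhibition relative to vehicle.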

[4] = NCI Yeast Anticancer Drug Screen. Data for the cln2 rad14 strain (AID 165);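 further: 0% = growth equal to vehicle treated cultures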; details: S. cerevisiae cln2 rad14 strain, stronger effect = higher value
Procedure, shortened: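 Test compounds were added to cln2 rad14 yeast cultures; inhibition of growth was then determined by comparison with vehicle treatment.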

[5] = NCI Yeast Anticancer Drug Screen. Data for the bub3 strain (AID 167); details: S. cerevisiae bub3 mutant strain, stronger effect = higher value
Procedure, shortened: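 Growth of a checkpoint-deficient yeast mutant is measured after compound exposure. Values represent inhibition relative to vehicle.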

[6] = NCI Yeast Anticancer Drug Screen. Data for the mlh1 rad18 strain (AID 175); details: S. cerevisiae mlh1 rad18 strain growth inhibition, stronger effect = higher value
Procedure, shortened: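 Inhibition values reflect reduced growth of mutant yeast versus vehicle-treated controls following compound exposure; the mutations affect DNA damage repair.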

[7] = at 5.0 µM (retest, dose inferred, filed as 0.5)
[8] = at 50.0 µM (retest, dose inferred, filed as 5.0)

Measured: growth inhibition

Cc1cc(=O)[nH]c2ccc(Cc3ccc(N)cc3)cc12
inactive: [1]; [7] -3% | [1]; [8] 12% | [1]; at 50.0 µM 6.25% and 15.6% | [2]; [7] 9% | [2]; [8] 22% | [2]; at 50.0 µM 1.7% and 0.45% | [3]; [7] 15% | [3]; [8] 27% | [3]; at 50.0 µM 14.6% and 1.2% | [4]; [7] 0% | [4]; [8] -2% | [4]; at 50.0 µM 13.2% and 31.4% | [5]; [7] 3% | [5]; [8] 10% | [5]; at 50.0 µM 19.1% and -13.5% | [6]; [7] 21% | [6]; [8] 22% | [6]; at 50.0 µM 11.8% and -1%

Nc1nnc(/C=C/c2ccccc2)o1
inactive: [1]; [7] 2% | [1]; [8] -22% | [1]; at 50.0 µM 19.5% | [2]; [7] 8% | [2]; [8] -21% | [2]; at 50.0 µM -21.6% | [3]; [7] -8% | [3]; [8] -9% | [3]; at 50.0 µM -4.6% | [4]; [7] 1% | [4]; [8] -4% | [4]; at 50.0 µM 42.2% | [5]; [7] 1% | [5]; [8] -4% | [5]; at 50.0 µM -1.9% | [6]; [7] 7% | [6]; [8] 21% | [6]; at 50.0 µM -10.2%

CN(C)c1ccc(/C=C/c2sc3ccccc3[n+]2C)cc1
inactive: [1]; [7] -39% and 14% | [2]; [7] -16% and 49% | [3]; [7] -2% and 16% | [4]; [7] -2% and 13% | [5]; [7] 12% and -4% | [6]; [7] 7% and 22%
active: [1]; [8] 99% and 98% | [1]; at 50.0 µM 99.2% | [2]; [8] 99% | [2]; at 50.0 µM 99.2% and 99.4% | [3]; [8] 72% and 99% | [3]; at 50.0 µM 99.5% and 99.4% | [4]; [8] 99% and 98% | [4]; at 50.0 µM 98.8% and 99.3% | [5]; [8] 99% | [5]; at 50.0 µM 99.4% and 99.3% | [6]; [8] 99% | [6]; at 50.0 µM 99.3% and 99.2%

CCCCCCCCCCCCCCCCCC(=O)OC(Cc1ccccc1)C(=O)O (stereo not given)
inactive: [1]; [7] 1% | [1]; [8] -2% | [1]; at 50.0 µM 33.9% | [2]; [7] 1% | [2]; [8] 2% | [2]; at 50.0 µM 18% | [3]; [7] 1% | [3]; [8] -15% | [3]; at 50.0 µM 15.7% | [4]; [7] 2% | [4]; [8] -9% | [4]; at 50.0 µM 26.2% | [5]; [7] 1% | [5]; [8] 2% | [5]; at 50.0 µM 35.7% | [6]; [7] 0% | [6]; [8] -1% | [6]; at 50.0 µM 32.9%

Nc1ccc2c(ccc3ccc4ccccc4c32)c1
active: [1]; [8] 93% | [1]; at 50.0 µM 96.7% | [2]; [8] 98% | [2]; at 50.0 µM 96.8% | [3]; [8] 98% | [3]; at 50.0 µM 97.8% | [4]; [8] 96% | [4]; at 50.0 µM 95.5% | [5]; [8] 97% | [5]; at 50.0 µM 96.7% | [6]; [8] 97% | [6]; at 50.0 µM 95.6%
inactive: [1]; [7] -6% | [2]; [7] -8% | [3]; [7] -8% | [4]; [7] -7% | [5]; [7] -6% | [6]; [7] 17%

CC1CP(c2ccccc2)(c2ccccc2)(c2ccccc2)OC1(C(=O)c1ccccc1)c1ccccc1 (stereo not given)
inactive: [1]; [7] -1% | [1]; [8] 9% | [2]; [7] 8% | [2]; [8] 7% | [3]; [7] -21% | [3]; [8] -1% | [4]; [7] -9% | [4]; [8] 2% | [5]; [7] -1% | [5]; [8] 11% | [6]; [7] -15% | [6]; [8] 29%
active: [1]; at 50.0 µM 93.9% | [2]; at 50.0 µM 99.3% | [3]; at 50.0 µM 99.3% | [4]; at 50.0 µM 98.9% | [5]; at 50.0 µM 98.8% | [6]; at 50.0 µM 99.2%

CC(=O)Nc1ccc(S(=O)(=O)N/N=C/c2ccc(C)cc2)cc1
inactive: [1]; [7] 7% | [1]; [8] 8% | [1]; at 50.0 µM -3.15% | [2]; [7] 8% | [2]; [8] 1% | [2]; at 50.0 µM -17.6% | [3]; [7] 15% | [3]; [8] 6% | [3]; at 50.0 µM 7.45% | [4]; [7] 8% | [4]; [8] 1% | [4]; at 50.0 µM 64.5% | [5]; [7] 26% | [5]; [8] -1% | [5]; at 50.0 µM -38.6% | [6]; [7] 28% | [6]; [8] 7% | [6]; at 50.0 µM -12.4%

Oc1ccc(C(O)(c2ccccc2)c2ccccc2)cc1
57% (inactive) and 91% (active): [1]; [8]
30% (inactive) and 89% (active): [3]; [8]
92% (active) and 48.6% (inactive): [3]; at 50.0 µM
active: [1]; at 50.0 µM 88.8% and 71.1% | [2]; at 50.0 µM 91.2% and 89.2%
89.9% (active) and 65.8% (inactive): [4]; at 50.0 µM
inactive: [1]; [7] 45% and 42% | [2]; [7] 51% and 25% | [3]; [7] -30% and 35% | [4]; [7] 45% and 29% | [5]; [7] 21% and 36% | [6]; [7] 40% and 45%
63% (inactive) and 90% (active): [4]; [8]
88.5% (active) and 69.3% (inactive): [6]; at 50.0 µM
60% (inactive) and 95% (active): [6]; [8]
48% (inactive) and 94% (active): [5]; [8]
90.2% (active) and 59.2% (inactive): [5]; at 50.0 µM
59% (inactive) and 89% (active): [2]; [8]

COC(=O)[C@]1(C)CCC[C@]2(C)c3ccc(C(C)C)cc3CC[C@@H]12
3.05% (inactive) and 99.1% (active): [2]; at 50.0 µM
-31.1% (inactive) and 99.2% (active): [5]; at 50.0 µM
-19.3% (inactive) and 99% (active): [4]; at 50.0 µM
inactive: [1]; [7] 0% | [1]; [8] 40% | [2]; [7] 6% | [3]; [7] -8% | [4]; [7] 0% | [4]; [8] 41% | [5]; [7] 1% | [5]; [8] 43% | [6]; [7] -1% | [6]; [8] 66%
active: [2]; [8] 97% | [3]; [8] 74%
13.8% (inactive) and 99% (active): [3]; at 50.0 µM
10.1% (inactive) and 99% (active): [6]; at 50.0 µM
-12.8% (inactive) and 98.4% (active): [1]; at 50.0 µM

Nc1cc(Cl)c(S(=O)(=O)O)cc1Cl
active: [1]; [8] 98% | [2]; [8] 98% | [3]; [8] 96% | [4]; [8] 96% | [5]; [8] 98% | [6]; [8] 98%
inactive: [1]; [7] 67% | [1]; at 50.0 µM -16.2% and 35.6% | [2]; [7] 18% | [2]; at 50.0 µM -1.25% and -2.55% | [3]; [7] 9% | [3]; at 50.0 µM -1.55% and -2.6% | [4]; [7] -7% | [4]; at 50.0 µM -14% and 39.3% | [5]; [7] 12% | [5]; at 50.0 µM -6.55% and 1.75% | [6]; [7] 28% | [6]; at 50.0 µM 5.2% and 30.6%

CC(O)CN1CCN(CC(C)O)CC1.[I][Pt+2][I] (stereo not given)
active: [3]; at 50.0 µM 78.9% | [6]; at 50.0 µM 92.7%
inactive: [1]; [7] -5% | [1]; [8] 27% | [1]; at 50.0 µM 59.7% | [2]; [7] -295% | [2]; [8] 11% | [2]; at 50.0 µM 37.2% | [3]; [7] -1% | [3]; [8] 16% | [4]; [7] 2% | [4]; [8] 7% | [4]; at 50.0 µM 17.9% | [5]; [7] -1% | [5]; [8] 2% | [5]; at 50.0 µM -2% | [6]; [7] -2% | [6]; [8] 16%

CCCCCCCCOC(=O)c1cc(O)c(O)c(O)c1
active: [1]; at 50.0 µM 89.2% | [2]; at 50.0 µM 91.7% | [3]; [8] 98% | [3]; at 50.0 µM 93% | [4]; [8] 98% | [4]; at 50.0 µM 90% | [5]; [7] 70% | [5]; [8] 97% | [5]; at 50.0 µM 89.8% | [6]; at 50.0 µM 89.2%
inactive: [1]; [7] 49% | [1]; [8] 64% | [2]; [7] 46% | [2]; [8] 68% | [3]; [7] 59% | [4]; [7] 48% | [6]; [7] 44% | [6]; [8] 59%

Clc1ccc(CN2CCCN(Cc3ccc(Cl)cc3)C2c2cc3ccccc3c3ccccc23)cc1
inactive: [1]; [7] 49% | [2]; [7] 19% | [2]; at 50.0 µM 68.5% | [3]; [7] 38% | [4]; [7] 22% | [4]; at 50.0 µM 33.1% | [5]; [7] 22% | [6]; [7] 45%
active: [1]; [8] 99% | [1]; at 50.0 µM 70% | [2]; [8] 98% | [3]; [8] 98% | [3]; at 50.0 µM 87.8% | [4]; [8] 96% | [5]; [8] 98% | [5]; at 50.0 µM 98.7% | [6]; [8] 98% | [6]; at 50.0 µM 89.2%

O=C(C(=Cc1ccccc1)C(=O)c1ccccc1)c1ccccc1
90.5% (active) and 7.7% (inactive): [2]; at 50.0 µM
83.8% (active) and -79.9% (inactive): [4]; at 50.0 µM
88% (active) and 51.6% (inactive): [5]; at 50.0 µM
89.5% (active) and 18.9% (inactive): [3]; at 50.0 µM
inactive: [1]; [7] 42% | [2]; [7] 54% | [3]; [7] 50% | [4]; [7] 50% | [6]; [7] 69%
active: [1]; [8] 92% | [2]; [8] 95% | [3]; [8] 95% | [4]; [8] 89% | [5]; [7] 84% | [5]; [8] 96% | [6]; [8] 94%
86.5% (active) and 21.2% (inactive): [1]; at 50.0 µM
87.8% (active) and 20.8% (inactive): [6]; at 50.0 µM

CCOc1ccc(NC(=O)C(=O)NO)cc1
active: [1]; [8] 73% | [1]; at 50.0 µM 83% | [2]; at 50.0 µM 71.8% | [3]; at 50.0 µM 74% | [5]; [8] 85% | [5]; at 50.0 µM 79.5% | [6]; [8] 87% | [6]; at 50.0 µM 79.7%
inactive: [1]; [7] 7% | [2]; [7] -25% | [2]; [8] 59% | [3]; [7] 10% | [3]; [8] 67% | [4]; [7] 6% | [4]; [8] 26% | [4]; at 50.0 µM 52% | [5]; [7] -8% | [6]; [7] -14%
